Results on 19 compounds are retold here after PubChem BioAssay (NCATS).

Test [1] has as its target Glutathione peroxidase 1 (Homo sapiens) (UniProt P07203). Nature of the test: Primary qHTS Assay for Inhibitors of Recombinant Selenoprotein Glutathione Peroxidase 1 (GPX1) (AID 1845191). For activity, negative = inhibition: % is set by controls: 0 for no effect and ±100 for the full control effect. Note: nearly all actives have a fitted effect of over 65% in size. The note with it: recombinant GPX1, GR-coupled NADPH fluorescence, 15 min; series mostly up to 48.8 µM. The method in brief: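 GR-coupled readout: NADPH consumption tracked by fluorescence, ex 340/em 450 nm, at t=0 and after 15 min at RT. Final mix 10 nM GPX1, 1 mM GSH, 0.5 mM CHP, 0.5 mM NADPH, 100 nM GR, 0.01% BSA, following 30 min enzyme–compound preincubation.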
On the technique in general: Quantitative high-throughput screening tests each substance at several concentrations.

Test [2] deals with Phospholipid hydroperoxide glutathione peroxidase GPX4 (Homo sapiens) (UniProt P36969). Nature of the test: Primary qHTS Assay for Inhibitors of Recombinant Selenoprotein Glutathione Peroxidase 4 (GPX4) (AID 1845192). For activity change, negative = inhibition: % is set by controls: 0 for no effect and ±100 for the full control effect. Note: nearly all actives have a fitted effect of over 65% in size. The note with it: recombinant GPX4, GR-coupled NADPH fluorescence, 15 min; series mostly up to 50 µM. The method in brief:
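Steps: GPX4 plus compound, 30 min RT; add GR/GSH/NADPH master mix; start with cumene hydroperoxide; read 340/450 nm fluorescence at 0 and 15 min. Finals were 200 nM GPX4, 1 mM GSH, 0.5 mM CHP, 0.5 mM NADPH, 100 nM GR.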

Test [3] deals with Luciferin 4-monooxygenase (Photinus pyralis) (UniProt P08659). Kind of test: Primary firefly luciferase (FLuc) qHTS assay for identification of artifact compounds. (AID 1845220).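 For activity change, negative = inhibition: plate controls were DMSO vehicle for no effect and no enzyme for full effect.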 Note: nearly all actives have a fitted effect of over 60% in size. The note with it: purified firefly luciferase, luminescence, 5 min; series mostly up to 54.1 µM. The method in brief:
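D-luciferin and ATP (10 uM each, final) in Tris acetate buffer pH 7.6 were incubated with compounds for 15 min at room temperature. The reaction was started with 10 nM Photinus pyralis luciferase and luminescence read after 5 min. Percent inhibition was fitted to a 4-parameter Hill equation.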

A short description of test [4]: Primary fluorescence-based thiol-reactive (MSTI) qHTS assay for identification of artifact compounds. (AID 1845221).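 For activity change, negative = thiol reactive: thiol-reactive compounds lower the probe fluorescence signal.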 Note: nearly all actives have a fitted effect of over 65% in size. Note: potency is the fitted concentration of half-maximal effect. The settings on record: MSTI thiol-reactivity probe, 1 h; series mostly up to 53.8 µM. The method in brief: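 qHTS titration of compound; 4 uM MSTI, PBS pH 7.4, 2% DMSO; 1 h RT, dark; fluorescence 525/598 nm; normalized to Acetyl-MSTI and MSTI; 4-parameter Hill fit.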

For test [5], the system named is Nanoluciferase (engineered Oplophorus gracilirostris luciferase). Nature of the test: Primary Nanoluciferase (NLuc) qHTS assay for identification of artifact compounds. (AID 1845222).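 Note: 0% = DMSO and -100% = no enzyme.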 The note with it: NLuc-conditioned medium, Nano-Glo luminescence, 5 min; series mostly up to 54.1 µM. The method in brief:
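Diluted conditioned medium from NLuc-expressing S16 cells treated with compounds for 15 min at room temperature, then Nano-Glo substrate added; luminescence read after 5 min. Percent inhibition versus no-enzyme and DMSO controls fitted to 4-parameter Hill equation.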

Test [6] can be described thus: Primary redox qHTS assay for identification of artifact compounds. (AID 1845223).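 Note: 0% = DMSO and 100% = reference compound.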 The settings on record: Amplex Red/HRP redox cycling with DTT, fluorescence; series mostly up to 53.8 µM. The method in brief: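 Redox-cycling detection via DTT (250 uM final) oxidation coupled to Amplex Red (25 uM)/HRP (250 mU/mL) in HBSS. 15 min preincubation plus 30 min after DTT, room temperature. Ex/Em 525/598 nm; 4-parameter Hill fit against DMSO and 10 uM DA3003.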

Inconclusive results are not listed. Activity calls are given as the source filed them. Calls come from the whole dose curve; as a rule, active = well fitted curve in the direction sought with a large enough effect; inconclusive = small, poorly fitted or top-dose-only effect, or another doubt; inactive = no such curve, though single readings can be large; an effect the other way counts as inactive or inconclusive.

Sequence of Phospholipid hydroperoxide glutathione peroxidase GPX4 (Homo sapiens) (P36969 whole entry, looked up): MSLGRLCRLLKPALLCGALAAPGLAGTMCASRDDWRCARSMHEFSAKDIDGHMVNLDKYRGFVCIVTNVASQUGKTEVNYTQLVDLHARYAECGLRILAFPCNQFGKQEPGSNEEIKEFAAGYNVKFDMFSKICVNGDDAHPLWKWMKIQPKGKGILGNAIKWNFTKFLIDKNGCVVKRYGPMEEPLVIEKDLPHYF
Sequence of Glutathione peroxidase 1 (Homo sapiens) (P07203 whole entry, looked up): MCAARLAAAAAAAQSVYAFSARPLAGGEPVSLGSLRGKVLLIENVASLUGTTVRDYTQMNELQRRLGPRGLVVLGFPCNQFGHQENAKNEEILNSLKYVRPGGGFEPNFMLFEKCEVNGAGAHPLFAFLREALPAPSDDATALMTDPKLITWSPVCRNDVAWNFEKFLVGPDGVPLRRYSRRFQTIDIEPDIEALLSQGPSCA

For the compound `C[C@H]1CC[C@@]2(OC1)O[C@H]1CC3[C@@H]4CC[C@@H]5C[C@@H](O[C@@H]6O[C@H](CO)[C@@H](O[C@@H]7O[C@@H](C)[C@H](O)[C@@H](O)[C@H]7O)[C@H](O)[C@H]6O[C@@H]6O[C@H](CO)[C@@H](O)[C@H](O)[C@H]6O)CC[C@]5(C)C4CC[C@]3(C)[C@H]1[C@@H]2C` (some centres undefined), the Potency result in test [1] and in test [2] was “inactive” each time. Besides, the activity change, negative = inhibition in test [3] was 0.648% [at 11.6 µM] (inactive). Besides, the activity change, negative = thiol reactive in test [4] is 131% [at 11.5 µM] (inactive). Moreover, in test [5], the activity, negative = inhibition is 2.19% [at 11.6 µM] (inactive). Moreover, the redox activity (% of DA3003) in test [6] is -5.48% [at 11.5 µM] (inactive).

As to `O=C(Nc1ccc(Cl)cc1)c1ccccc1NCc1ccncc1`, the Potency entry in test [1], in test [2], in test [3], in test [4], in test [5] and in test [6] was “inactive” in each case.

As to `CC(CCC1(O)OC2CC3C4CC=C5CC(O[C@@H]6O[C@H](CO)[C@@H](O[C@@H]7O[C@@H](C)[C@H](O)[C@@H](O)[C@H]7O)[C@H](O)[C@H]6O[C@@H]6O[C@@H](C)[C@H](O)[C@@H](O)[C@H]6O)CCC5(C)C4CCC3(C)C2C1C)CO[C@@H]1O[C@H](CO)[C@@H](O)[C@H](O)[C@H]1O` (some centres undefined), the Potency entry in test [1] and in test [2] was “inactive” each time. In addition, the activity change, negative = inhibition in test [3] was -3.06% [at 11.6 µM] (inactive). For the same compound, the activity change, negative = thiol reactive in test [4] is 218% [at 11.5 µM] (inactive). In test [5], the activity, negative = inhibition was 2.85% [at 11.6 µM] (inactive). The redox activity (% of DA3003) in test [6] is 12.7% [at 11.5 µM] (inactive).

On to `COc1ccc(S(=O)(=O)Nc2cc(Cl)cc(Cl)c2OC)cc1N1CCNCC1`, for which the Potency result in test [1], in test [2], in test [3], in test [4], in test [5] and in test [6] was “inactive” each time.

Take `COc1cc([C@H]2O[C@H](c3cc(OC)c4c(c3)OCO4)[C@H](C)[C@H]2C)cc(OC)c1OC`: the Potency entry in test [1], in test [2], in test [3], in test [4], in test [5] and in test [6] was “inactive” in each case.

In the case of `COc1c2c(nc3occc13)C(CC=C(C)C)(OC)C(O)CC2` (centres undefined), the Potency result in test [1], in test [2], in test [3], in test [4], in test [5] and in test [6] was “inactive” throughout.

Consider `CC(=O)OC1CC(C)(C(=O)O)CC2C3=CC(=O)C4C5(C)CCC(OC6OC(C(=O)O)C(O)C(O)C6OC6OC(C(=O)O)C(O)C(O)C6O)C(C)(C)C5CCC4(C)C3(C)CCC12C` (centres undefined), for which the Potency entry in test [1] and in test [2] was “inactive” each time. Moreover, in test [3], the activity change, negative = inhibition was -10.2% [at 11.6 µM] (inactive). For the same compound, the activity change, negative = thiol reactive in test [4] is 9.23% [at 11.5 µM] (inactive). Also, the activity, negative = inhibition in test [5] is -14.5% [at 11.6 µM] (inactive). The redox activity (% of DA3003) in test [6] was 5.43% [at 11.5 µM] (inactive).

For `CCCCOc1ccc(S(=O)(=O)n2c(C)nc3ccccc32)cc1`, the Potency entry in test [1], in test [2], in test [3], in test [4], in test [5] and in test [6] was “inactive” in each case.

With `CC1(C)CC[C@]2(C(=O)O)[C@H](O)C[C@]3(C)C(=CCC4[C@@]5(C)CC[C@H](O[C@@H]6O[C@H](CO[C@@H]7OC[C@H](O)[C@H](O)[C@H]7O[C@@H]7OC[C@H](O)[C@H](O)[C@H]7O)[C@@H](O)[C@H](O)[C@H]6O)C(C)(C)C5CC[C@]43C)[C@@H]2C1` (some centres undefined), the Potency result in test [1] and in test [2] was “inactive” each time. Also, the outcome in test [3] is “inactive [at 11.6 µM]”. Moreover, the activity change, negative = thiol reactive in test [4] was 133% [at 11.5 µM] (inactive). The activity, negative = inhibition in test [5] is 1.1% [at 11.6 µM] (inactive). Moreover, the redox activity (% of DA3003) in test [6] is 16.3% [at 11.5 µM] (inactive).

As for `CC(=O)O[C@@H]1CC2C(/C=C(\C)C(=O)[C@@]3(O)C[C@@H](C)[C@H](OC(=O)c4ccccc4)C3/C=C/1C)C2(C)C` (some centres undefined), the Potency entry in test [1], in test [2], in test [3], in test [4], in test [5] and in test [6] was “inactive” each time.

Take `COc1ccccc1OCCN1CC(COc2cccc3[nH]c4ccccc4c23)OCC1=O` (centres undefined): the Potency entry in test [1], in test [2], in test [3], in test [4], in test [5] and in test [6] was “inactive” throughout.

For the compound `CC/C=C\CC1C(=O)C=CC1(CCCCC1CCC(=O)O1)OC(C)=O` (centres undefined), the Potency result in test [1], in test [2], in test [3], in test [4], in test [5] and in test [6] was “inactive” each time.

With `CN(C)C(=O)COC(=O)c1cc(-c2ccc(C3CCNCC3)cc2)c2ccc(-c3ccc(C(F)(F)F)cc3)cc2c1`, the Potency entry in test [1], in test [2], in test [3], in test [4], in test [5] and in test [6] was “inactive” in each case.

On to `CC1CC(=O)C2=C(C1)C1OC1C1(O)C2C(=O)c2cccc(O)c2C1O` (centres undefined), for which the Potency result in test [1], in test [2], in test [3], in test [5] and in test [6] was “inactive” throughout. In addition, the Potency in test [4] is 6.56 µM (active).

For the compound `Nc1nc(O)c(C2=C3C(=Nc4ccccc43)C(=O)NCC2)[nH]1`, the Potency entry in test [1], in test [2], in test [3], in test [4], in test [5] and in test [6] was “inactive” throughout.

Regarding `COc1ccc(CCO[C@@H]2O[C@H](CO[C@H]3OC[C@](O)(CO)[C@H]3O)[C@@H](OC(=O)/C=C/c3ccc(O)c(O)c3)[C@H](O[C@@H]3O[C@@H](C)[C@H](O)[C@@H](O)[C@H]3O)[C@H]2O)cc1OC`, the Potency result in test [1], in test [2], in test [3], in test [5] and in test [6] was “inactive” in each case. Also, the Potency in test [4] was 1.58 µM (active).

For `C=C1C(=O)O[C@H]2/C=C(/C)[C@@H](OC(C)=O)C/C=C(\C)C[C@@H](OC(=O)/C(=C/C)COC(=O)/C(=C/C)CO)[C@@H]12`, the Potency result in test [1], in test [2], in test [3], in test [4], in test [5] and in test [6] was “inactive” in each case.

As for `C=C1C(=O)O[C@@H]2C(OC(=O)/C(C)=C\C)/C(C)=C\C(=O)/C=C(\C)C[C@H](O)[C@@H]12` (some centres undefined), the Potency result in test [1], in test [2], in test [3], in test [4], in test [5] and in test [6] was “inactive” throughout.

Consider `C=C1C(=O)O[C@H]2C1CCC(C)=C1C(=O)C=C(C)[C@@]12O` (some centres undefined), for which the Potency entry in test [1], in test [2], in test [3], in test [4], in test [5] and in test [6] was “inactive” throughout.
